Sampled rows, rich in hits. Any-hit rate of the full collection: about 11%.
AMA1-RON2 inh: inhibitors of Plasmodium falciparum AMA1-RON2 interaction; AlphaScreen AMA1-biotinylated RON2 peptide binding; Potency, µM (doses to about 58.2 µM), hits mostly inhibitors; hit rate 0.2% among 360,000; AID 720542; also: nearly all actives have a fitted effect of over 45% in size
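AMA1 (3D7) with his tag at 25 nM final met compounds first, then biotinylated RON2 peptide at 25 nM; detection used donor plus acceptor beads, 10 µg/mL apiece, read by AlphaScreen after 30 min at room temperature.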
HCV inhibitor: HCV inhibition; Huh7.5.1 HCVcc-Cre infection, luciferase reporter, 44 h; Potency, µM (highest dose often 41.8 µM), usual class: inhibitors; hit rate 3.4% among 340,000
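A cell-based infection assay in which seeded cells (1,000 per well) receive test compound after 4 h, are inoculated with HCVcc-Cre at approximately 0.5 moi, and are incubated 44 h before luminescence detection.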
Pf growth 48h: P. falciparum growth inhibition at 48 hours (one generation); Potency, µM (doses to about 28.7 µM), most hits filed as inhibitors; hit rate 5.9% among 310,000; P. falciparum luciferase growth in erythrocytes, 48 h
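Compounds are pin-transferred into medium, infected erythrocytes (2% hematocrit, 0.1% parasitemia final) are added, and plates sit one parasite generation at 37 C in 5% CO2. Detection reagent is then added and luminescence measured.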
Pf growth 96h: P. falciparum growth inhibition at 96 hour, primary screen for plastid delayed-death inhibitors; P. falciparum luciferase reporter growth, 96 h; Potency, µM (titrated, usually from 28.7 µM), actives largely listed as inhibitors; hit rate 6.9% among 320,000; AID 504834
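96 h incubation, 37 C, 5% CO2, of luciferase-reporter P. falciparum-infected RBCs (2% hematocrit, 0.05% parasitemia final) with test compounds; endpoint luminescence.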
Numbers stand for hits; n = inactive; u = inconclusive; x = no result shown; [ ] = dose if it differs, or a comment. Calls follow the shape of the dose curve; as a rule, active = well fitted curve in the direction sought with a large enough effect; inconclusive = small, poorly fitted or top-dose-only effect, or another doubt; inactive = no such curve, though single readings can be large; an effect the other way counts as inactive or inconclusive.

SMILES	AMA1-RON2 inh	HCV inhibitor	Pf growth 48h	Pf growth 96h
Clc1ccc(OCc2nn3c(C4CCCCC4)nnc3s2)cc1	n	n	n	9.3µM
COC(=O)[C@@]12CCCCN1[C@H](c1ccc(-c3ccc(OC)cc3)cc1)[C@@H]1C(=O)N(C)C(=O)[C@@H]12	n	n	u	n
COc1ccc(C(CNC(=O)c2cccc(S(=O)(=O)Nc3ccccc3OC)c2)N2CCCCC2)cc1 (stereo not given)	n	u	x	x
COc1ccc2oc(C(=O)N3CCN(C(c4ccccc4)c4ccccc4)CC3)c(C)c2c1	u	u	3.7µM	4.7µM
Cc1cc(Cl)ccc1NC(=O)CCC(=O)N/N=C/c1cc([N+](=O)[O-])ccc1O	n	n	u	u
CC(/C=C1\SC(=S)N(c2ccc(C(=O)O)cc2)C1=O)=C\c1ccccc1	n	n	4.7µM	u
Cc1cc(C)c2[nH]c(=O)c(C(c3nnnn3CC3CCCO3)N3CCC(C)CC3)cc2c1 (stereo not given)	n	n	u	n
COc1ccccc1NC(=S)N(CCc1nc2cc(C)c(C)cc2[nH]1)Cc1cccnc1	n	u	10µM	u
COC(=O)c1sccc1NC(=O)c1ccc(C(C)C)cc1	n	n	n	10µM
Clc1ccc(Nc2nnc(Cc3ccncc3)c3ccccc23)cc1	x	x	13µM	6.7µM
COc1cc(/C=C/C(=O)c2ccc(NS(=O)(=O)c3ccc(C)cc3)cc2)cc(OC)c1O	n[11.6 µM]	u	12µM	u
O=[N+]([O-])c1ccc2nc(/C=C/c3ccc(Cl)cc3)[nH]c2c1	n	u	8.3µM	8.3µM
COc1ccccc1CNC(=O)c1ccc(C)s1	n	n	n	6.57µM
N#Cc1ccccc1S(=O)(=O)N1CCN(C(=O)CN(Cc2ccco2)Cc2cccs2)CC1	n	x	x	x
CCOC(=O)N1CCC(Nc2c(NCCCN(C)Cc3ccccc3)c(=O)c2=O)CC1	n	n	x	n
Cn1c(CSc2nc3ccccc3s2)nnc1SCC(=O)NCCCN1CCOCC1	n	n	n	n
COc1ccc(OC)c(NC(=S)NCc2ccc(S(N)(=O)=O)cc2)c1	n	n	n	u
CCOC(=O)c1c(NC(=O)CCl)sc(CN(C)C)c1-c1ccccc1	n	u	13.1µM	u
C=CCOc1nc(-c2ccncc2)nc2ccccc12	n	5.01µM	7.38µM	n
C[C@H](O)[C@@H]1C(=O)N2CCc3ccc(N4CCN(C)CC4)cc3[C@@H]2C[C@@H]1N(C)C(=O)c1ccc(C#N)cc1	n	n[8.37 µM]	x	x
Cc1ccc(CN2CCN(CC(=O)NCCCN3CCN(c4ccc(F)cc4)CC3)C2=O)cc1	n	8.9µM	u	u
CCc1ccc2oc(=O)cc(CN3CCCCC3)c2c1	n	n	12µM	5.2µM
CCN(CC)S(=O)(=O)c1cccc(NC(=O)CNc2cccc(S(=O)(=O)N3CCOCC3)c2)c1	n	0.562µM	u	u
CCCCn1c(SCC(=O)Nc2cc(C(F)(F)F)cc(C(F)(F)F)c2)nnc1C(CC)N(C)C (stereo not given)	n	u	u	u
COc1cc(CNn2nnnc2N)cc(Br)c1OCc1c(Cl)cccc1Cl	n	12.6µM	x	u
SMILES	AMA1-RON2 inh	HCV inhibitor	Pf growth 48h	Pf growth 96h
CC1CCCN(Cc2c(O)ccc3c2O/C(=C\c2ccco2)C3=O)C1 (stereo not given)	n	n	2.3µM	3.3µM
Oc1ccccc1CNCC12CC3CC(CC(C3)C1)C2	n	n	0.1µM	0.083µM
Cc1c(C(=O)Nc2cc(F)ccc2F)sc2nc3n(c(=O)c12)CCCCC3	n	n	n	u
COc1ccc(N2CCCC2)c(NC(=O)COc2ccccc2Cl)c1	n	u	u	n
Cc1ccc(-c2cc(C(=O)NCCCN3CCOCC3)c3ccccc3n2)cc1	n	n	u	u
COc1cc(NC(C)=O)c2ncccc2c1NC(C)=O	n	n	n	n
O=C(C[n+]1ccccc1)N/N=C/c1ccc(F)cc1	n	n	u	u
CCc1nonc1NC(=O)c1oc2ccccc2c1C	n	n	9.28µM	u
CN(C)S(=O)(=O)c1ccc(NC(=O)c2cc(-c3cccs3)nc3ccccc23)cc1	n	u	u	u
CN(C)c1cccc(/C=C(\C#N)c2ccccc2)c1	n	11µM	n	n
Cc1nc2ccccc2cc1OCc1ccccc1	n	10µM	n	n
CC(C)(C)c1cc(CCC(=O)N2CCC2)cc(C(C)(C)C)c1O	n	n	n	n

High-throughput results (PubChem BioAssay)
